“And” between values parts separate entries of the source, which are not always exact repeats. Equal values may be shown once. This is part of a sample that, as a whole, favours compounds with a hit. Of some 83,000 tested, about 20% had one in any assay.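 For each line, cells grew in 96-well plates with the test compound present at a single concentration for 48 hours.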 Values without a mark were called inactive. The source made the active and inactive calls. The calls were made as follows: active = growth percent below 10; inactive = the rest.

The first assay concerns SW-620 colon. Put plainly: NCI-60 one-dose screen, 48 h (100 = growth as untreated, 0 = no growth, -100 = all killed). Conditions: 10 µM unless noted.
Regarding `COc1ccc(N=Nc2c(N)nn3c(-c4ccc(OC)c(OC)c4)ccnc23)cc1`, the growth was 95.2%.
Consider `CC1=C(C)C(=O)C(NCCN2CCOCC2)=C(Br)C1=O`, for which the growth is 32.7%.
The same measure, in the same setting: the figure for `COc1ccc(Nc2ncnc3sc4c(c23)CCN(Cc2ccccc2)C4)cc1` is 99.8%.
Same read-out and setting: the figure for `CCCCCCCCCc1ccc(C(=O)Nc2cc(C)ccc2C(=O)OC)cc1` is 99.7%.
On the same count and under the same terms, the figure for `O=C(N/N=C/c1ccc(Cl)o1)c1[nH]c2ccc(Br)cc2c1-c1ccccc1` is -29.6% (active); for `O=C(N/N=C/c1occc1Br)c1[nH]c2ccc(Br)cc2c1-c1ccccc1` it is -86.3% (active).
Take `c1n[nH]cc1-c1nc2ccc3cn[nH]c3c2c2c1CCCC2`: the growth is 109%.
`Cc1ccc(C(=O)Nc2cc(-n3ccnc3)cc(C(F)(F)F)c2)cc1-n1cc(-c2cnc3cccnn23)nn1`: the growth was 81.9%.
In the case of `COc1ccc(-c2nc3ccc(-c4nnc(SCc5ccccc5)o4)cc3[nH]2)cc1`, the growth is 7.51% (active).
Turning to `Cc1ccc(C2CC(c3ccc(NC(=S)Nc4ccccc4)cc3)=NN2c2ccc(S(N)(=O)=O)cc2)cc1` (centres undefined), the growth is 19.8%.
With `COc1ccc(C(=O)NNC(=O)CSc2nc3sc4c(c3c(=O)n2-c2ccc(Cl)cc2)CCCC4)cc1`, the growth is 88%.
On to `Cc1[nH]nc2ccc3nc(-c4cn[nH]c4C(F)(F)F)c4c(c3c12)CCCC4`, for which the growth is -31.1% (active).
Same read-out and setting: for `CCC(=O)c1c2c(c3ccc4c5ccccc5ccc4n13)C(=O)c1ccccc1C2=O` the value was 88.5%; for `Cn1cc(-c2cc3nc(-c4cn(C)c5ncc(Br)cc45)cc(N)n3n2)c2cc(F)ccc21`, 26.6%.
Still for that read-out and setting: for `COc1ccc(-c2cc(C(=O)OCc3ccc(Br)cc3)nn2-c2ccc(S(C)(=O)=O)cc2)cc1OC` the value was 99.2%.
As for `CCc1ccccc1-c1nc(CN[C@@H]2C[C@@H]3C[C@H]([C@H]2C)C3(C)C)c(C)o1`, the growth is -43.5% (active).
Still for that read-out and setting: the figure for `O=C(CSc1nnc(-c2ccc(-c3nc4ccc(Cl)cc4[nH]3)cc2)o1)Nc1ccccc1` is 0.173% (active).
The same measure, in the same setting: for `CCCCCCCOc1ccc(S(=O)(=O)Nc2ccc(C)c(F)c2C(=O)O)cc1` the value was 100%; for `CCc1ccccc1NC(=O)N/C(N)=N/c1nc2ccccc2s1`, 21.3%; for `OC(c1ccccc1)(c1ccccc1)C1CCN(c2ccc3nnc(Cl)n3n2)CC1`, 56.6%.
Still for that read-out and setting: the figure for `Cc1ccc(S(=O)(=O)N(CCn2ccnc2[N+](=O)[O-])CCn2ccnc2[N+](=O)[O-])cc1` is 100%; for `O=C(c1ccc(Cl)cc1)C1[C@H](c2ccccc2Cl)[C@@H](c2ccccc2)NC12C(=O)Nc1ccccc12` (some centres undefined) it is -5.33% (active).
Regarding `CS(=O)(=O)Nc1cccc(-n2cnc3cc(-c4ccc(O)cc4)ccc32)c1`, the growth is 46.2%.
Consider `CC(C)(C)C(=O)c1c2c(c3ccc4c5ccccc5ccc4n13)C(=O)c1ccccc1C2=O`, for which the growth was 102%.
For `COc1ccc(CCC2NCCc3c(Br)c4c(c(OC)c32)OCO4)cc1` (centres undefined), the growth is 2.69% (active).
The same measure, in the same setting: the figure for `O=C(Nc1ccc(Br)cc1)Nc1ccc(-c2ccc3c(c2)NC(=O)/C3=C\c2ccc[nH]2)cc1` is 21%.
As for `O=C(Nc1nc2ccccc2s1)Nc1ccccc1Cl`, the growth is 96.8%.
In the case of `CN(C)c1nc(NCCNS(=O)(=O)c2ccc(C(=O)/C=C/c3ccc(Cl)cc3)cc2)nc(N2CCOCC2)n1`, the growth was -66.9% (active).
Consider `COc1cncc(-c2ccc3ncnc(N4CCc5ccc(Cl)cc54)c3c2)c1`, for which the growth is 60.7%.
Still for that read-out and setting: for `CC(C)(C)c1ccc(OCc2nc3ccccc3n2-c2cccc(N)c2)cc1` the value was 77% and 116%.
For `Cc1ccc(S(=O)(=O)Nc2ccc(-c3ccc4c(c3)NC(=O)/C4=C\c3ccc[nH]3)cc2)cc1`, the growth was 47.2%.
`N#CC1=C(c2ccco2)Nc2c(c(-c3ccccc3)nn2-c2ccccc2)C12C(=O)Nc1ccc(Cl)cc12` (centres undefined): the growth is 15.9%.
On the same count and under the same terms, for `CCOc1ccccc1NC(=O)N/C(N)=N/c1nc2ccccc2s1` the value was 25.5%; for `OC1CCC(Cn2c(C(F)(F)F)cc3c(Cl)ncnc32)CC1` (centres undefined), 38.8%.
In the case of `CC[C@]12C=CCN3CC[C@@]4(c5ccc(OC)cc5N(C)[C@H]4[C@@](O)(C(=O)OC)[C@@H]1OC(=O)CCC[P+](c1ccc(OC)cc1)(c1ccc(OC)cc1)c1ccc(OC)cc1)[C@@H]32`, the growth is -82.4% (active).
The same measure, in the same setting: for `COc1cc(C2CC(c3ccc(F)cc3)=Nc3c(N)nc(N)nc3N2)ccc1Oc1nc(Nc2ccc(F)cc2)nc(N(C)C)n1` (centres undefined) the value was 31.8%; for `COC(=O)c1c(C(=O)OC)c2ccc3c4ccccc4ccc3n2c1C(=O)OC`, 111%; for `C[C@@H]1CN(c2ccc3ncc(C#Cc4cncc(C(=O)Nc5ccc(CN6CCN(C)CC6)c(C(F)(F)F)c5)c4)n3n2)C[C@@H](C)O1`, -84.2% (active).

A further assay deals with MCF7 breast. The assay is described as above. The note with it: 10 µM unless noted.
`CCCCCCCCCc1ccc(C(=O)Nc2cc(C)ccc2C(=O)OC)cc1`: the growth was 91.2%.
Regarding `O=C(N/N=C/c1ccc(Cl)o1)c1[nH]c2ccc(Br)cc2c1-c1ccccc1`, the growth was 1.67% (active).
Consider `O=C(N/N=C/c1occc1Br)c1[nH]c2ccc(Br)cc2c1-c1ccccc1`, for which the growth is -66.9% (active).
Still for that read-out and setting: the figure for `c1n[nH]cc1-c1nc2ccc3cn[nH]c3c2c2c1CCCC2` is 78.7%.
On the same count and under the same terms, the figure for `COc1ccc(-c2nc3ccc(-c4nnc(SCc5ccccc5)o4)cc3[nH]2)cc1` is -20.2% (active); for `Cc1ccc(C2CC(c3ccc(NC(=S)Nc4ccccc4)cc3)=NN2c2ccc(S(N)(=O)=O)cc2)cc1` (centres undefined) it is 2.64% (active); for `CCC(=O)c1c2c(c3ccc4c5ccccc5ccc4n13)C(=O)c1ccccc1C2=O` it is 54%.
The same measure, in the same setting: for `CCc1ccccc1-c1nc(CN[C@@H]2C[C@@H]3C[C@H]([C@H]2C)C3(C)C)c(C)o1` the value was -84.4% (active).
Consider `O=C(CSc1nnc(-c2ccc(-c3nc4ccc(Cl)cc4[nH]3)cc2)o1)Nc1ccccc1`, for which the growth is 33.3%.
The same measure, in the same setting: for `CCc1ccccc1NC(=O)N/C(N)=N/c1nc2ccccc2s1` the value was 11%; for `Cc1ccc(S(=O)(=O)N(CCn2ccnc2[N+](=O)[O-])CCn2ccnc2[N+](=O)[O-])cc1`, 100%.
Same read-out and setting: the figure for `O=C(c1ccc(Cl)cc1)C1[C@H](c2ccccc2Cl)[C@@H](c2ccccc2)NC12C(=O)Nc1ccccc12` (some centres undefined) is -19% (active).
Same read-out and setting: for `CS(=O)(=O)Nc1cccc(-n2cnc3cc(-c4ccc(O)cc4)ccc32)c1` the value was 23.6%; for `CC(C)(C)C(=O)c1c2c(c3ccc4c5ccccc5ccc4n13)C(=O)c1ccccc1C2=O`, 75%.
Regarding `COc1cncc(-c2ccc3ncnc(N4CCc5ccc(Cl)cc54)c3c2)c1`, the growth was -1.93% (active).
Same read-out and setting: the figure for `CC(C)(C)c1ccc(OCc2nc3ccccc3n2-c2cccc(N)c2)cc1` is 32% and 92.1%.
With `N#CC1=C(c2ccco2)Nc2c(c(-c3ccccc3)nn2-c2ccccc2)C12C(=O)Nc1ccc(Cl)cc12` (centres undefined), the growth is 21.3%.
On the same count and under the same terms, the figure for `CCOc1ccccc1NC(=O)N/C(N)=N/c1nc2ccccc2s1` is 11%.
The same measure, in the same setting: the figure for `CC[C@]12C=CCN3CC[C@@]4(c5ccc(OC)cc5N(C)[C@H]4[C@@](O)(C(=O)OC)[C@@H]1OC(=O)CCC[P+](c1ccc(OC)cc1)(c1ccc(OC)cc1)c1ccc(OC)cc1)[C@@H]32` is -83% (active); for `COc1cc(C2CC(c3ccc(F)cc3)=Nc3c(N)nc(N)nc3N2)ccc1Oc1nc(Nc2ccc(F)cc2)nc(N(C)C)n1` (centres undefined) it is 7.4% (active).
Same read-out and setting: the figure for `COC(=O)c1c(C(=O)OC)c2ccc3c4ccccc4ccc3n2c1C(=O)OC` is 85.4%.

Source of the values: PubChem BioAssay (NCI).
